Assay results taken from article PMC5540273 (PLoS ONE, 2017).

Columns and labels:
Conditions in all cases: concentration: 1 μM, replicates: in singlicate; n = 1
[1] = tested on: TYK2(JH2domain-pseudokinase)
[2] = tested on: TYRO3
[3] = tested on: ULK1
[4] = tested on: ULK2
[5] = tested on: ULK3
[6] = tested on: T1, VEGFR2
T1 construct: gene KDR

[7] = tested on: T2, VPS34
T2 construct: gene PIK3C3

[8] = tested on: VRK2
[9] = tested on: WEE1
[10] = tested on: WEE2
[11] = tested on: WNK1
[12] = tested on: WNK2
[13] = tested on: WNK3
[14] = tested on: WNK4
[15] = tested on: T3, YANK1
T3 construct: gene STK32A

[16] = tested on: T4, YANK2
T4 construct: gene STK32B

[17] = tested on: T5, YANK3
T5 construct: gene STK32C

[18] = tested on: T6, YES
T6 construct: gene YES1

[19] = tested on: T7, YSK1
T7 construct: gene STK25

[20] = tested on: T8, YSK4
T8 construct: gene MAP3K19
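Further: KINOMEscan kinase panel screen.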

| Structure (SMILES) | %Inh [1] | %Inh [2] | %Inh [3] | %Inh [4] | %Inh [5] | %Inh [6] | %Inh [7] | %Inh [8] | %Inh [9] | %Inh [10] | %Inh [11] | %Inh [12] | %Inh [13] | %Inh [14] | %Inh [15] | %Inh [16] | %Inh [17] | %Inh [18] | %Inh [19] | %Inh [20] |
| --- | --- | --- | --- | --- | --- | --- | --- | --- | --- | --- | --- | --- | --- | --- | --- | --- | --- | --- | --- | --- |
| Cn1cc(-c2ccc3c(c2)CCN3C(=O)Cc2cc(F)cc(C(F)(F)F)c2)c2c(N)ncnc21 [GSK2635225] | 1% | 0% | 0% | 0% | 0% | 22% | 3% | 0% | 0% | 0% | 8% | 10% | 30% | 13% | 19% | 0% | 0% | 13% | 22% | 88% |
| CC(C)(C)c1ccc(C(=O)Nc2cn3cc(-n4ccnc4)ccc3n2)cc1 | 11% | 0% | 0% | 14% | 10% | 0% | 39% | 0% | 0% | 36% | 0% | 3% | 0% | 0% | 0% | 0% | 0% | 0% | 0% | 79% |
| COC(=O)Nc1nc2ccc(Oc3ccc(NC(=O)Nc4cc(C(F)(F)F)ccc4F)cc3)cc2[nH]1.Cl [GW654607] | 1% | 66% | 15% | 0% | 58% | 92.3% | 0% | 0% | 31% | 0% | 25% | 27% | 26% | 15% | 21% | 0% | 100% | 48% | 25% | 97.2% |
| CS(=O)(=O)c1cccc(CNc2nc(Nc3ccc4c(c3)CCC(=O)N4)ncc2C(F)(F)F)c1 | 0% | 0% | 69% | 70% | 66% | 68% | 0% | 0% | 0% | 0% | 0% | 0% | 0% | 0% | 0% | 0% | 0% | 0% | 0% | 99% |
| Fc1cc(Cl)ccc1Nc1ccnc2cc(-c3ccc(CN4CCOCC4)o3)ccc12 [GW560109] | 29% | 83% | 15% | 8% | 34% | 82% | 0% | 27% | 0% | 0% | 10% | 4% | 1% | 8% | 8% | 21% | 24% | 84% | 0% | 71% |
| Nc1ncc(-c2ccc3nccc(-c4ccncc4)c3c2)cc1S(=O)(=O)N1CCCCC1 [GSK1693850] | 12% | 0% | 0% | 0% | 10% | 18% | 95.5% | 2% | 0% | 0% | 1% | 4% | 13% | 64% | 5% | 0% | 0% | 10% | 13% | 69% |
| CC(C)NCC(Cc1ccccc1)NC(=O)c1cc(Br)c(-c2ccnc3[nH]ccc23)s1.Cl.Cl (stereo not shown) [GSK1383281] | 22% | 0% | 0% | 0% | 1% | 33% | 0% | 2% | 6% | 0% | 0% | 0% | 0% | 18% | 21% | 0% | 0% | 0% | 40% | 83% |
| N#Cc1cnc2cc(-c3cnc(CNCCN4CCOCC4)s3)ccc2c1Nc1ccc(Oc2ccccc2)cc1 [GW664114] | 36% | 84% | 10% | 0% | 48% | 12% | 0% | 8% | 7% | 23% | 74% | 95.9% | 94.2% | 89% | 0% | 0% | 0% | 97.1% | 19% | 97% |
| CCNc1nccc(-c2c(-c3ccc(F)cc3)ncn2C2CCN(C)CC2)n1 | 0% | 26% | 0% | 0% | 0% | 0% | 0% | 0% | 0% | 0% | 0% | 0% | 0% | 0% | 0% | 0% | 0% | 3% | 5% | 0% |
| Cc1ccc(O)cc1Nc1ccnc2ccc(C(C)(C)C)cc12 [GW856805] | 38% | 15% | 56% | 30% | 51% | 54% | 51% | 20% | 9% | 18% | 38% | 0% | 21% | 0% | 29% | 4% | 45% | 76% | 1% | 48% |
| Cn1cc(-c2ccc3c(c2)CCN3C(=O)Cc2cc(F)cc(F)c2F)c2c(N)ncnc21 [GSK2634140] | 44% | 0% | 14% | 0% | 4% | 0% | 16% | 27% | 0% | 14% | 13% | 8% | 23% | 14% | 29% | 13% | 0% | 15% | 23% | 96.7% |
